Compound activity deposited in PubChem BioAssay by Buhrlage Lab, Dana-Farber Cancer Institute and Novartis Institutes for BioMedical Research (Cambridge, Mass).
OTUD3 block = blocks human OTUD3 ubiquitin-rhodamine cleavage; Q5T2D3; purified OTUD3, Ub-rhodamine fluorescence, 2 h; inhibition, % at 25 µM; hit rate 0.7% among 47,000
USP7 block = blocks human USP7 ubiquitin-rhodamine cleavage; Q93009; hit rate 0.3% among 47,000; purified USP7, Ub-rhodamine cleavage fluorescence; inhibition, % at 20 µM
Target sequence (Q93009 whole entry, looked up): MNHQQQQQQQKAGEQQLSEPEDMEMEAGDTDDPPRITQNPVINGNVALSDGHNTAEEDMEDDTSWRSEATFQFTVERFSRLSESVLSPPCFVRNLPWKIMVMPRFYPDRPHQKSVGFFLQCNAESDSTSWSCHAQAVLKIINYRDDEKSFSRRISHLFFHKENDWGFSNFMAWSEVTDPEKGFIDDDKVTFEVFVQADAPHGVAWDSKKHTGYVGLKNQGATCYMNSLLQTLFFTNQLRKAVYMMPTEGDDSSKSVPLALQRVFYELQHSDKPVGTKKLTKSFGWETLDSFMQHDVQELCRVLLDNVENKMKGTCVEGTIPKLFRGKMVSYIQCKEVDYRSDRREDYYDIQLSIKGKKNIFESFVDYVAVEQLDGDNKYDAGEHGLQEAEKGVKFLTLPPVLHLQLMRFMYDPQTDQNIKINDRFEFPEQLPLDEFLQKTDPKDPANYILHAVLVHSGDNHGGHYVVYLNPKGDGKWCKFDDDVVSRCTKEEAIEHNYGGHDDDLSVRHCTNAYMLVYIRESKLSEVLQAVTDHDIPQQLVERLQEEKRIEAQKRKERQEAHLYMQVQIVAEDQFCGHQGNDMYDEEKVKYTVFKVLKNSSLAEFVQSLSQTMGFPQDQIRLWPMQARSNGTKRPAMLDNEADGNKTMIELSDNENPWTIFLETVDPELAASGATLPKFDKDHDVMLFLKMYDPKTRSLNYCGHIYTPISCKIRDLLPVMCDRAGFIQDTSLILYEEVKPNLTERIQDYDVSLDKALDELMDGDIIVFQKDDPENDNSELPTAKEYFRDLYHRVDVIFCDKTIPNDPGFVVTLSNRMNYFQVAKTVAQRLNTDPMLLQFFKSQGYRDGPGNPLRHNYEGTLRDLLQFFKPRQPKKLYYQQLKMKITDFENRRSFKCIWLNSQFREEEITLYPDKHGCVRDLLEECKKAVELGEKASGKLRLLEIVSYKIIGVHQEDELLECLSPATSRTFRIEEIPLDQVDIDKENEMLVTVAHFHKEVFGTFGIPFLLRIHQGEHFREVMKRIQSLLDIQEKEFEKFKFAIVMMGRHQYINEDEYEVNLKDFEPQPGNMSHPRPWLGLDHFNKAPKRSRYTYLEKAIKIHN
USP8 block = blocks human USP8 ubiquitin-rhodamine cleavage. AID 1645853. purified USP8, Ub-rhodamine cleavage fluorescence, 30 min. P40818. inhibition, % at 20 µM. hit rate 4.2% among 47,000
UCHL1 inh = blocks human UCHL1 ubiquitin-rhodamine cleavage | inhibition, % at 20 µM | hit rate 0.2% among 47,000 | P09936 | purified UCHL1, Ub-rhodamine cleavage fluorescence
USP10 block = human USP10 deubiquitinase inhibition | Q14694 | purified USP10, Ub-rhodamine fluorescence, 60 min | inhibition, % at 20 µM | hit rate 1.1% among 47,000
USP17 inh = human USP17-like deubiquitinase inhibition; inhibition, % at 50 µM; hit rate 6.5% among 47,000; purified USP17, Ub-rhodamine cleavage fluorescence, 3 h; AID 1645855; A8MUK1
An asterisk follows results filed as active. A selection: hits, their analogues and other compounds. The true share with any hit is near 9.2%. No stated cut-off is given here; in the data, active means inhibition above about 30%; inactive means the rest.

`Cc1ccccc1NC(=O)Cn1ccc2ccn(Cc3ccccc3)c2c1=O` gave OTUD3 block -17, USP7 block 8, USP8 block 49*, UCHL1 inh -4, USP10 block 19 and USP17 inh -4.
Screening COc1ccccc1CNC(=O)CCCCn1c(=O)c2ccccc2n(Cc2cc(=O)n3c(C)cccc3n2)c1=O returned OTUD3 block -18, USP7 block -3, USP8 block 45*, UCHL1 inh 7, USP10 block 0 and USP17 inh -32.
For O=C(NC1CCCC1)N1C[C@H]2CC[C@@]3(N=C(c4ccccc4)NC3=O)[C@H]2C1 the results were OTUD3 block -7, USP7 block -6, USP8 block -13, UCHL1 inh -4, USP10 block 2 and USP17 inh -8.
For Cc1ccc(-c2cc(NC(=O)C(C)C)c(=O)n(CC(=O)Nc3cccc(F)c3)n2)cc1 the results were OTUD3 block -2, USP7 block 14, USP8 block -1, UCHL1 inh 9, USP10 block 11 and USP17 inh -1.
For O=C(CCC1CCCCC1)Nc1ccccc1C(=O)N1CCOCC1 the results were OTUD3 block 29, USP7 block 11, USP8 block 80*, UCHL1 inh 2, USP10 block 27 and USP17 inh 70*.
Screening Cc1cc2cc(CNC(=O)Cc3ccc([N+](=O)[O-])cc3)ccc2[nH]1 returned OTUD3 block 10, USP7 block -86, USP8 block -73, UCHL1 inh 4, USP10 block 0 and USP17 inh 37*.
`COC(=O)c1ccc(C2c3[nH]c4ccccc4c3C[C@@H]3C(=O)N(c4ccc5c(c4)OCCO5)C(=O)N23)cc1` (some centres not stated) gave OTUD3 block 23, USP7 block 8, USP8 block 5, UCHL1 inh 1, USP10 block 48* and USP17 inh 6.
`O=C(O)c1ccc(NCc2nc3ccccc3n2Cc2ccccc2F)cc1` gave OTUD3 block 3, USP7 block -8, USP8 block 23, UCHL1 inh -2, USP10 block 7 and USP17 inh 28.
CCn1nccc1-c1cc(C2CCN(S(=O)(=O)N(C)C)CC2)nc(C)n1 was read as OTUD3 block -5, USP7 block -1, USP8 block -4, UCHL1 inh 0, USP10 block 0 and USP17 inh -6.
`CCc1nnc(NC(=O)Cn2ncc3c(=O)oc4ccc(C)cc4c32)s1` gave OTUD3 block 3, USP7 block 6, USP8 block 15, UCHL1 inh 2, USP10 block 3 and USP17 inh 31*.
For COc1cc(OC)c2c(c1)C(=O)C1=C(COC(C)(O)C1)C2=O (configuration not stated) the results were OTUD3 block 13, USP7 block -13, USP8 block 68*, UCHL1 inh 16, USP10 block 0 and USP17 inh 82*.
For Cc1cc(OCC(=O)Nc2ccccc2)nc(N2CCCC(C)C2)n1 (configuration not stated) the results were OTUD3 block -1, USP7 block -22, USP8 block 13, UCHL1 inh 4, USP10 block 4 and USP17 inh 31*.
CCc1ccc(C2c3c(oc4ccccc4c3=O)C(=O)N2c2nncs2)cc1 (configuration not stated) was read as OTUD3 block -6, USP7 block 6, USP8 block 0, UCHL1 inh 0, USP10 block 7 and USP17 inh 51*.
`Cc1cc(=O)n(CC(=O)N2CCCCC2)c2c1c(C)nn2-c1ccccc1` gave OTUD3 block 2, USP7 block -36, USP8 block -7, UCHL1 inh 1, USP10 block 1 and USP17 inh 7.
`COc1cccc(C(=O)Nc2ccc(-n3cnnn3)cc2)c1` gave OTUD3 block 8, USP7 block 5, USP8 block 4, UCHL1 inh 2, USP10 block 2 and USP17 inh 32*.
O=C(Nc1ccc(O)cc1)c1cccn2c(-c3ccccc3F)nnc12 was read as OTUD3 block 0, USP7 block 2, USP8 block 56*, UCHL1 inh 3, USP10 block -1 and USP17 inh -6.
Nc1ncnc2c1c(-c1ccccc1)c(-c1ccccc1)n2CCc1ccc(F)cc1 was read as OTUD3 block 11, USP7 block 9, USP8 block 12, UCHL1 inh 3, USP10 block 2 and USP17 inh 44*.
